Active and inactive are the calls of the source.
What was measured:
[1] = tested on: Plasmodium falciparum Sir2 (PF13_0152, Sir2A); assay: Plasmodium falciparum Sir2A binding compounds – biochemical, small-molecule microarray, 635 nm fluorescence, primary screen (AID 1098); settings: fluorescence 635 nm, higher = more signal;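 note: score merges spot fluorescence intensity with its signal-to-noise ratio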
[2] = probe aDKK1 binding to arrayed compounds – biochemical, biotinylated probe, 635/667 nm fluorescence, primary screen (AID 1099); settings: small-molecule microarray, higher = more signal;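 note: score merges 667nm spot fluorescence with signal to noise across triplicate slides; reference of the scale not given here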
[3] = probe aCHRDL2 binding to arrayed compounds – biochemical, biotinylated probe, 635/667 nm fluorescence, primary screen (AID 1100); settings: small-molecule microarray, higher = more signal
[4] = change in splice reporter luminescence, either direction, cell-based, HEK293, spliceosome inhibition project, primary screen (AID 1101); settings: HEK293 splicing luciferase reporter, 24 h, higher = more signal, called active from +8 up or from −8 down;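 note: HEK293 cells carrying a splicing-competent luciferase reporter gene; test concentration not given here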
[5] = target: Fibroblast growth factor 10 (Homo sapiens) (UniProt O15520); assay: compounds binding fibroblast growth factor 10 – biochemical, small-molecule microarray, 635 nm fluorescence, primary screen (AID 1102); settings: FGF10 binding, fluorescence 635 nm, higher = more signal
Fibroblast growth factor 10 (Homo sapiens), sequence (O15520 whole entry, looked up): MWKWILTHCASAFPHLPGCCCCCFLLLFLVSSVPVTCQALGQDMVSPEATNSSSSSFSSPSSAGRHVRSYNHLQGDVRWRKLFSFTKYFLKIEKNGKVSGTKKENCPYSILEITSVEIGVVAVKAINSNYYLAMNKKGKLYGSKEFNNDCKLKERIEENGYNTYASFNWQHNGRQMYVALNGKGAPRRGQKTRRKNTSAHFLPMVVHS

[6] = tested on: glycogen synthase kinase-3 (GSK3A per assay name; protocol says GSK3B); assay: compounds binding glycogen synthase kinase-3 – biochemical, small-molecule microarray, 635 nm fluorescence, GSK3A, primary screen (AID 1103); settings: fluorescence 635 nm, higher = more signal; note: the record names both GSK3A and GSK3B
[7] = target: Epidermal growth factor receptor (Homo sapiens) (UniProt P00533); assay: compounds binding epidermal growth factor receptor – biochemical, small-molecule microarray, 635 nm fluorescence, primary screen (AID 1104); settings: EGFR binding, higher = more signal;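 note: score merges 667 nm emission intensity with spot signal to noise over triplicate slides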
Epidermal growth factor receptor (Homo sapiens), sequence (P00533 whole entry, looked up): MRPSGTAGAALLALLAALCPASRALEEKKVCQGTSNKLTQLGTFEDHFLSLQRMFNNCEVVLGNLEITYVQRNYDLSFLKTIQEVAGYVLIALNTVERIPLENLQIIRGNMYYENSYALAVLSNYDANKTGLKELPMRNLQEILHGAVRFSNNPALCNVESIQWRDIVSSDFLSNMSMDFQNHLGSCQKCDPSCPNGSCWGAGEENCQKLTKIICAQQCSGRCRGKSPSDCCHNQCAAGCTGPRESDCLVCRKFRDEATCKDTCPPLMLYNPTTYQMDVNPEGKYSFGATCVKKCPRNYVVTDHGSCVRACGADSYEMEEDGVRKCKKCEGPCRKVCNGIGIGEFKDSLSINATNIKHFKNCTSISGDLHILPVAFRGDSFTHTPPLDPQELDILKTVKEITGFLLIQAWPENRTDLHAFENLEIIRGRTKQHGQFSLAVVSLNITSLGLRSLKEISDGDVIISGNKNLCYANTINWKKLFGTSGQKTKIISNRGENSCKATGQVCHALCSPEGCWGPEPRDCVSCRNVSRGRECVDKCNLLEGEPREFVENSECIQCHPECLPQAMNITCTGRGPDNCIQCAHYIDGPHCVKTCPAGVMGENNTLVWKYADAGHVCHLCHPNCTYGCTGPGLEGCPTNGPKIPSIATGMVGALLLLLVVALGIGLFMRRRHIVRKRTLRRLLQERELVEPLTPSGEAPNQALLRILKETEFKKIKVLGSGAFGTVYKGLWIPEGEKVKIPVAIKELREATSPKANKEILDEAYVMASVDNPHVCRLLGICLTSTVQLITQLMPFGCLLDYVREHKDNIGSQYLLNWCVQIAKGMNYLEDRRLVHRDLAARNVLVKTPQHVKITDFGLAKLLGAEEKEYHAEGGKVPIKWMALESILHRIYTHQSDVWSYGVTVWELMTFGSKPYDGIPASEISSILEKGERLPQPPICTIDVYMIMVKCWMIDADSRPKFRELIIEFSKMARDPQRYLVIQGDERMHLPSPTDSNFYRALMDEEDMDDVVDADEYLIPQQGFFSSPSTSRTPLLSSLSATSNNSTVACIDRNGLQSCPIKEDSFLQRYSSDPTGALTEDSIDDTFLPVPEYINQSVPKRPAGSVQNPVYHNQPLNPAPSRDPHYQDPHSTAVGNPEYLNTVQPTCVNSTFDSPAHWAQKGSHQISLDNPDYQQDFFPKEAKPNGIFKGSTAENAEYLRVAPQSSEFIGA

[8] = target: Follistatin-related protein 3 (Homo sapiens) (UniProt O95633); assay: compounds binding follistatin-related protein 3 – biochemical, small-molecule microarray, 635 nm fluorescence, primary screen (AID 1105); settings: FSTL3 binding, higher = more signal;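 note: score merges emission near 667 nm and signal to noise per printed spot across three slides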
Follistatin-related protein 3 (Homo sapiens), sequence (O95633 whole entry, looked up): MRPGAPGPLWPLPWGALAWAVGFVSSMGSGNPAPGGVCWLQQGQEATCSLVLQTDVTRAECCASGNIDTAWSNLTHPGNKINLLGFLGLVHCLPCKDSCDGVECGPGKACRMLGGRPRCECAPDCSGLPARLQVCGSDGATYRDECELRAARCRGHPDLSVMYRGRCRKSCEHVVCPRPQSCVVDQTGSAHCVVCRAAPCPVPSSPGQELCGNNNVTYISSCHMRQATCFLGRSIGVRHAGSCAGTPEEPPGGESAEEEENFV

[9] = target: Dickkopf-related protein 1 (Homo sapiens) (UniProt O94907); assay: small molecules binding DKK1 protein – biochemical, small-molecule microarray, 635 nm fluorescence scan, primary screen (AID 1106); settings: higher = more signal;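 note: score merges emission near 667 nm with signal to noise over three replicate slides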
Dickkopf-related protein 1 (Homo sapiens), sequence (O94907 whole entry, looked up): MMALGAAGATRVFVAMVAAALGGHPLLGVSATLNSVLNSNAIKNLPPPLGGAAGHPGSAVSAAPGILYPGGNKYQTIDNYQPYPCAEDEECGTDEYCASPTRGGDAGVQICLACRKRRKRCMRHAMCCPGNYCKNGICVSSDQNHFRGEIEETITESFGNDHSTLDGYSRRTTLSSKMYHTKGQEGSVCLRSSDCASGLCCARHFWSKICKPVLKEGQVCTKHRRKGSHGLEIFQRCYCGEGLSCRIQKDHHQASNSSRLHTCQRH

[10] = tested on: Inhibin beta A chain (activin A); assay: small molecules binding activin A – biochemical, small-molecule microarray, 635 nm fluorescence scan, primary screen (AID 1107); settings: INHBA, higher = more signal;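 note: mouse activin A protein probed at 4.33 µg/mL on printed slides; score merges bound-protein fluorescence near 667 nm with spot signal-to-noise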

Structure (SMILES) | composite z-score [1] | composite z-score [2] | composite z-score [3] | z-score [4] | composite z-score [5] | composite z-score [6] | composite z-score [7] | composite z-score [8] | composite z-score [9] | composite z-score [10]
COc1ccc([C@H]2OC[C@@H]3C[C@H](Cc4ccccc4)C(=O)N32)cc1 | -0.33 | -0.157 | -0.598 | -0.524 (inactive) | 0.439 | -0.0107 | 0.212 | 0.401 | 0.313 | 0.0048
CC1CC/C=C\[C@H]2OC34C=CCN(c5ccc(Cl)cc5)C(=O)[C@H]3N(C(C)CO)C(=O)[C@]4(C)C2C(=O)O1 (stereo not given in full) | 0.365 | -0.132 | 0.158 | -0.718 (inactive) | -0.39 | -0.793 | -0.955 | -1.43 | -0.945 | 0.896
O=C1O[C@@H](c2ccccc2)[C@@H](c2ccccc2)N2[C@@H](c3ccc(OCCO)cc3)[C@]3(C(=O)Nc4ccc(C#CC5=CCCCC5)cc43)[C@@H](C(=O)NC[C@H](O)c3ccccc3)[C@H]12 | 0.674 | -0.653 | -0.762 | 0.556 (inactive) | 1.4 | 1.31 | 0.445 | 1.4 | 0.708 | 1.07
C=CCOC(=O)[C@@H]1[C@H]2C(=O)O[C@H](c3ccccc3)[C@H](c3ccccc3)N2[C@H](c2ccc(OCCOC(=O)[C@@H]3C[C@@H]4C(=O)N[C@@H](CCCC[N+](C)(C)C)C(=O)N4[C@@H]3c3ccc(O)cc3)cc2)[C@@]12C(=O)Nc1ccc(I)cc12 | 0.822 | -0.178 | -0.18 | 0.527 (inactive) | 1.18 | 1.24 | 0.49 | 1.41 | 0.776 | 0.192
Cc1ccc(S[C@]2(C(=O)NC(C)C)CC(=O)N(Cc3cc(C(F)(F)F)cc(C(F)(F)F)c3)[C@@H]2c2ccc(CO)cc2)cc1 | 1.45 | -0.227 | 0.675 | 0.681 (inactive) | -0.671 | -1.27 | -1.48 | -1.57 | -1.5 | -0.403
CC(C)c1ccc(NN2C(C(O)c3ccc(F)cc3)C=CC3C(=O)N(c4ccccc4)C(=O)C32)cc1 (stereo not given) | 1.28 | 0.47 | 0.775 | -0.548 (inactive) | 1.07 | 0.275 | 0.3 | 1.37 | -0.0647 | 0.869
CN1C2C=C(CCCO)C(C3C(=O)N(C(N)=O)C(=O)C32)C1C1CC1 (stereo not given) | -0.149 | -0.105 | 0.1 | 0.93 (inactive) | -0.0933 | -0.0699 | -0.0436 | -0.785 | 0.0144 | -0.393
O=C1C2C=CC(C(O)C3CC=CCC3)N(Nc3ccccc3)C2C(=O)N1c1ccccc1 (stereo not given) | 1.33 | 1.13 | 1.12 | -0.225 (inactive) | 0.154 | 0.466 | 0.303 | 1.03 | 0.333 | 1.68
COc1cc2c(cc1O)C=[N+](Cc1sc3ccccc3c1Cl)CC2 | 0.209 | 0.0295 | 0.494 | 0.134 (inactive) | -0.0275 | 0.0717 | 0.454 | -0.0687 | 0.396 | 1.19
C=CCC(OC(C)=O)[C@@H]1[C@@H](N(Cc2cccc3ccccc23)C(=O)Cc2ccc(OC)cc2)c2cc(OCCCO)ccc2N1C(=O)c1ccc(-c2ccccc2)cc1 (stereo not given in full) | -0.203 | 0.0699 | 0.44 | -0.279 (inactive) | -0.249 | -0.179 | 0.347 | -0.0555 | -0.324 | 1.43
CCCC1(C(=O)OC)C=C2C(=C(C)C(=O)C2C)CN1 (stereo not given) | -0.79 | 0.719 | 0.974 | 0.888 (inactive) | 0.168 | -0.636 | 0.0023 | -0.105 | -0.238 | 1.57
C[N+](C)(C)CCCC[C@@H]1NC(=O)[C@@H]2C[C@H](C(=O)NCCCCCCN)[C@H](c3cccc(OCCO)c3)N2C1=O | 1.16 | 1.85 | 1.14 | -0.111 (inactive) | 0.766 | 1.29 | 0.132 | 0.776 | 0.695 | 1.4
C#CCN(Cc1ccccc1Br)[C@H](/C=C/c1ccccc1)[C@@H](O)Cc1ccccc1 | -0.699 | 0.12 | 0.857 | -1.51 (inactive) | -0.636 | -0.705 | -1.45 | -1.21 | -1.42 | 1.35
CO[C@H]1O[C@H](CO)[C@@H](OC(=O)Nc2ccc(Br)cc2)[C@@H]2OC(=O)[C@@H](Cc3ccccc3)C/C=C/C[C@H](Cc3ccccc3)C(=O)O[C@@H]12 | 0.939 | -0.139 | 0.265 | -0.913 (inactive) | 0.767 | 0.602 | -0.265 | -0.0749 | -0.0375 | 0.517
O=C1OCCC=C[C@H]2OC34C=CCN(c5ccc6ccccc6c5)C(=O)[C@H]3N(CCCO)C(=O)[C@@H]4C12 (stereo not given in full) | 0.933 | -0.258 | 0.637 | -1 (inactive) | -1.62 | -2.21 | -1.93 | -1.94 | -1.8 | -2.42
CC1CC/C=C\[C@H]2OC34C=CCN(C(C)(C)C)C(=O)[C@H]3N(CCCCCO)C(=O)[C@@H]4C2C(=O)O1 (stereo not given in full) | 0.261 | -0.27 | 0.2 | -0.0565 (inactive) | -0.899 | -0.696 | -1.08 | -0.852 | -1.16 | 0.0607
CC(C)N1CC=CC23O[C@@H]4C=CCCOC(=O)C4[C@H]2C(=O)N(CCCO)[C@@H]3C1=O (stereo not given in full) | 0.415 | -0.137 | 0.0009 | -1.38 (inactive) | -0.264 | -0.322 | -1.07 | -0.317 | -0.183 | 0.864
COCC(=C=CC[C@H](O)c1ccc(CO)o1)CCO | 1.39 | 0.0057 | -0.336 | 0.191 (inactive) | 1.52 | 0.654 | -0.294 | 1.19 | 0.352 | 0.569
CCOC(=O)C[C@H]1[C@H](OC(=O)c2cc3ccccc3oc2=O)[C@@H](NC(=O)c2ccc3ccccc3n2)c2cc(OCCCO)ccc2N1C(=O)Cc1ccc(OC)cc1 | 0.915 | -0.207 | -0.427 | -0.362 (inactive) | 1.01 | 1.06 | 0.442 | 1.2 | 0.707 | 0.288
CC1=C2[C@@H](CCc3ccccc3)OB(O)C[C@@H]2[C@@H]2C(=O)N(C)C(=O)[C@@H]2C1 | -0.186 | -0.232 | -0.223 | 0.305 (inactive) | 0.985 | 0.443 | 0.135 | 0.451 | 0.521 | 0.273
COc1cc2c(cc1O)C(C1CC1)N(C)CC2 (stereo not given) | 0.353 | 0.211 | 0.583 | -0.451 (inactive) | -0.382 | -1.3 | -1.17 | -0.57 | -0.896 | 0.942
COCCOC(=O)N1C(=O)[C@@]2(c3cc(C#CC4=CCCCC4)ccc31)[C@H](c1ccccc1OCCO)N1[C@H](c3ccccc3)[C@H](c3ccccc3)OC(=O)[C@H]1[C@@H]2C(=O)N1CCN(c2ncccn2)CC1 | 0.749 | -0.149 | -0.513 | -1.46 (inactive) | 0.751 | 1.28 | 0.502 | 1.06 | 0.489 | 0.333
COc1cc2c(cc1O)C(c1cccs1)N(Cc1cc3c(cc1Br)OCO3)CC2 (stereo not given) | 1.5 | 0.421 | 0.726 | -0.0664 (inactive) | 1.47 | 1.32 | 0.345 | 1.13 | 0.449 | 0.632
[N-]=[N+]=Nc1ccccc1C[C@]1(C(=O)N2CCOCC2)COC(c2ccc(OCCCO)cc2)=N1 | 1.6 | 0.399 | 0.948 | -0.59 (inactive) | 0.613 | 1.33 | -0.262 | 0.634 | -0.259 | 0.959
